Shown are actives, neighbours in structure and some others; about 2.3% of the full set was active somewhere.
M1 ag parental – counter-screen for M1 agonists: effect in parental CHO-K1 cells; 360,000 tested, 0.48% active; Fluo-8 calcium fluorescence; scaled to maximal ATP response, vehicle zero; AID 602248, 2012; activation, % at 3 µM; in the data active means activation above about 15%;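 further: untransfected CHO-K1 host cells lacking M1 receptor as counterscreen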
CHRM1 antagonist – human M1 muscarinic receptor antagonists, primary screen, CHO-K1 cells, Fluo-8 calcium fluorescence, 1536-well | Muscarinic acetylcholine receptor M1 (Homo sapiens), P11229 | CHO-K1 hM1, ACh EC80 antagonist | inhibition, % at 3 µM | 360,000 tested, 1.3% active;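 active means percent inhibition above its own plate's cutoff, namely the mean of that plate's compound wells plus 3 SD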;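 further: peak over basal fluorescence ratio during 140 s after agonist addition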
Target sequence (P11229 whole entry, looked up): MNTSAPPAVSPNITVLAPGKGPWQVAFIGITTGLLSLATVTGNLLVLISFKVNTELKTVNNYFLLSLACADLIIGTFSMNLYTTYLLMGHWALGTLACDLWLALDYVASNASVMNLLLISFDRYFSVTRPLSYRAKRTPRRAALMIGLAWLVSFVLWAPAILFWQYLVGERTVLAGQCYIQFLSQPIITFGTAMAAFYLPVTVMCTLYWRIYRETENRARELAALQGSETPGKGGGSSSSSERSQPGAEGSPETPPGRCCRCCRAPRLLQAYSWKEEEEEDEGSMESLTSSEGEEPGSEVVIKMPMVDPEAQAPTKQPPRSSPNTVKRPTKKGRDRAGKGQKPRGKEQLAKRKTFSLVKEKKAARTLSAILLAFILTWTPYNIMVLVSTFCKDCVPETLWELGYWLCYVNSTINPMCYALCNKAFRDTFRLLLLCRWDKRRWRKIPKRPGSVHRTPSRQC
M1 ag – human M1 muscarinic receptor agonists, primary screen, Fluo-8 calcium fluorescence, CHO-K1 cells, HTS. Muscarinic acetylcholine receptor M1 (Homo sapiens), P11229. CHO-K1 hM1, agonist mode; 0% DMSO, 100% acetylcholine EC100. activation, % at 3 µM. 360,000 tested, 0.33% active;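 active means activation above the run's mean compound activation plus 3 SD, cut at about 16% in these data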;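 further: peak over basal fluorescence ratio within a 140 s kinetic read after compound addition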
CHO-K1 Ca antag – nonselective inhibitor or artifact in parental CHO-K1 cells | inhibition, % at 3 µM | 360,000 tested, 0.6% active | AID 602250 | ATP-induced calcium, Fluo-8 fluorescence;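 active means inhibition above a per-plate cutoff, the plate's mean sample inhibition plus 3 SD, cut at about 24% in these data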
M1 PAM – human M1 muscarinic receptor positive allosteric modulators, primary screen, CHO-K1 cells, Fluo-8 calcium fluorescence, 1536-well; Muscarinic acetylcholine receptor M1 (Homo sapiens), P11229; CHO-K1 hM1, ACh EC20; 0% = ACh EC20, 100% = maximal ACh; activation, % at 3 µM; 360,000 tested, 0.088% active; in the data active means activation above about 19%, passing the limit was not always enough
M1 PAM parental – nonselective calcium activators in parental CHO-K1 cells, primary screen, counter-screen for M1 PAM project, cell-based, Fluo-8 calcium fluorescence, full deck, 1536-well; activation, % at 3 µM; ATP EC20; 0% at ATP EC20, 100% at ATP max; 360,000 tested, 0.02% active;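 active means activation above the run cutoff, the mean activation of all test compounds plus 3 SD, cut at about 40% in these data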;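 further: peak over basal fluorescence ratio in a 140 s read after ATP addition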
Numbers stand for hits; n = inactive.

SMILES | M1 ag parental | CHRM1 antagonist | M1 ag | CHO-K1 Ca antag | M1 PAM | M1 PAM parental
Cc1ccc(C(=O)NNC(=S)NC(=O)c2ccco2)cc1 | 21 | n | 30 | n | n | n
CCCc1nnc(NC(=O)CCC(=O)NC2CCCC2)s1 | n | n | n | n | n | n
O=C(CSc1ccc(S(=O)(=O)N2CCOCC2)cn1)Nc1ccc(F)c(F)c1 | n | 39 | n | n | n | n
O=C(c1ccco1)N1CCN(C(=O)c2ccco2)CC1 | n | n | n | n | n | n
N#CC1(NC(=O)COc2ccccc2[N+](=O)[O-])CCCCC1 | n | 37.3 | n | n | n | n
O=C(COC(=O)CNC(=O)c1ccccc1)NC(=O)NC1CCCCC1 | n | n | n | n | n | n
COc1ccc(-c2ccc(N)cn2)cn1 | n | n | n | n | n | n
CCN(CC)c1ccc(/C=C/C(=O)c2ccc(Br)cc2)cc1 | 111 | 79 | 171 | 73 | n | n
COc1ccc(-c2nc3c4ccccc4ccn3c2Cc2ccc(C)cc2)cc1OC | n | n | n | n | n | n
CN(CC(=O)NCC(=O)Nc1ccc(F)cc1)CC(=O)Nc1ccc(Cl)c(C(F)(F)F)c1 | n | n | n | n | n | n
COc1ccc(CN(CCC(c2ccc(F)cc2)C2CCOC(C)(C)C2)C(=O)c2ccco2)cc1 (centres undefined) | n | 26 | n | n | n | n
O=C(Nc1ccc(O)cc1)/C(=C\C=C\c1ccccc1)NC(=O)c1ccccc1 | n | n | n | n | n | n
COc1ccc(NC(=O)CCC(=O)c2ccc(Cl)cc2)cn1 | n | n | n | n | n | n
COc1ccccc1/C=C/CN1CCC(n2nccc2NC(=O)CCc2ccccc2)CC1 | 15.2 | n | n | 24.2 | n | n
Cc1cnn(-c2cc(Oc3ccccc3)ncn2)c1 | n | n | n | 25.0 | n | n
C=CCN1C(=O)S/C(=C/c2ccc(Sc3nc4ccccc4[nH]3)o2)C1=O | n | n | n | 26 | n | n
Clc1ccc2c(c1)C(N1CCNCC1)Cc1ccccc1S2 (centres undefined) | n | 87 | n | n | n | n
COc1ccc(NC(=O)COc2ccc(N(C)S(=O)(=O)c3ccc(Cl)cc3)cc2)cc1OC | n | 38 | n | 27 | n | n
CCOC(=O)c1c(-c2ccccc2)csc1NC(=O)c1ccc(N2C(=O)CCC2=O)cc1 | n | n | n | 25 | n | n
Cc1cccc(NC(=S)NC(=O)Cc2ccccc2)c1C | n | n | 17 | n | n | n
Cc1cc(Cl)ccc1NC(=S)NCCc1ccc(Cl)cc1 | n | n | n | 25 | n | n
Cc1cc(C)cc(OCC(=O)Nc2ccc(-n3cnnn3)cc2)c1 | n | n | n | n | n | n
O=C(CNC(=O)c1ccc2c(c1)OCO2)N/N=C/c1cc(Br)ccc1O | n | n | n | n | n | n
Nc1c(C(=O)NCc2ccccc2)nnn1Cc1ccccc1 | n | n | n | n | n | n
CCN(CC(=O)Nc1ccc2c(c1)OCCO2)C(=O)/C=C/c1cccc(OC)c1OC | n | n | 17 | n | 27 | n
SMILES | M1 ag parental | CHRM1 antagonist | M1 ag | CHO-K1 Ca antag | M1 PAM | M1 PAM parental
CC(CNS(=O)(=O)c1ccc2c(c1)NC(=O)CCS2)c1ccccc1 (centres undefined) | 18 | n | n | n | n | n
CC(C)CN(CCNC(=O)CN1C(=O)CSc2ccc(S(=O)(=O)N3CCOCC3)cc21)CC(C)C | n | 40.4 | n | n | n | n
O=C1c2cccc3c(N4CCCCC4)ccc(c23)C(=O)N1c1ccc(O)cc1 | n | n | n | n | n | n
CCOC(=O)c1cc(-c2ccccc2)n(CC(=O)N2CCCC2)c1C | n | n | n | n | n | n
Cc1c(Cc2ccc3c(c2)OCO3)sc(NC(=O)c2cccc3ccccc23)c1C(N)=O | n | 101 | n | n | n | n
CC(OC(=O)c1cc(S(=O)(=O)N(C)C)ccc1N1CCCC1)C(=O)NCc1ccccc1 (centres undefined) | n | n | n | n | n | n
CC(C)(C)c1ccc(CC(=O)N2CCC2(C)C(=O)N2CCCCC2)cc1 (centres undefined) | n | n | n | n | n | n
COc1ccc(C(=O)COC(=O)c2cc(C)no2)c(OC)c1 | n | n | n | n | n | n
NS(=O)(=O)c1ccc(NC(=S)Nc2ccn(Cc3cccc4ccccc34)n2)cc1 | n | n | n | n | n | n
CCC(=O)c1ccc(OCC(=O)Nc2cccc(S(=O)(=O)N3CCCCCC3)c2)cc1 | 18.4 | 47.4 | n | 35.5 | n | n
CC(=O)c1c(C)[nH]c(C(=O)OC(C)C(=O)NC2CCCCC2)c1C (centres undefined) | n | n | n | n | n | n
CC(=O)/C(C(=N)N1CCN(C(c2ccccc2)c2ccccc2)CC1)=C(\C)O | n | 99.5 | n | n | n | n
N#CCC(=O)N1CCN(C(c2ccccc2)c2ccccc2)CC1 | n | n | n | n | n | n
Cc1ccc(NC(=O)COC(=O)c2ccccc2F)cc1S(=O)(=O)N1CCCCC1 | n | n | n | n | n | n
COc1cc(/C=N/NC(=O)c2nc(-c3ccccc3)n(-c3ccccc3)n2)ccc1O | n | n | n | n | n | n
O=C(NCCc1ccc(F)cc1)Nc1ccc([N+](=O)[O-])cc1 | n | n | n | n | n | n
CN(CC(=O)Nc1ccc(F)c(F)c1F)C(=O)CCN1C(=O)C2CCCCC2C1=O (centres undefined) | n | n | n | n | n | n
CC1CCN(C(=O)CCn2c(=O)oc3ccc(Cl)cc32)CC1 | n | n | n | n | 28 | n
C[C@H](CO)N1C[C@H](C)[C@@H](CN(C)S(=O)(=O)c2ccccc2F)Oc2ncc(C#Cc3cccnc3)cc2C1=O | n | n | n | n | n | n
COc1cc(C(=O)NC(=S)Nc2ccc3c(c2)OCO3)cc(OC)c1OC | n | n | n | n | n | n
CCOC(=O)N1CCC(N2CCN(S(=O)(=O)c3ccc(C)cc3)CC2)CC1 | n | n | 23.5 | n | n | n
Nc1nnc(SCc2ccc(Cl)cc2)s1 | n | 28 | n | n | n | n
CCCCCCCc1c(O)nc(SCCN(C)C)[nH]c1=O | n | n | n | n | n | n

Source: PubChem (The Scripps Research Institute Molecular Screening Center)
